Assay results as given in the supplement of paper PMC10849652.
The full data set covers some 8,800 targets. This sample favours those with a hit. About 0.5% of all pairs of compound and target were hits.

Compound: Cc1ncc(-c2ccnc(Nc3ccc(S(C)(=O)=O)cc3)n2)n1C(C)C
Experiment: log2 fold change, soluble protein after heating vs DMSO (PISA); higher = thermal stabilisation; K562 lysate, 10 uM; active = over 0.2 and 3.5 SD of the protein, either way, in both replicates (recomputed)
Procedure, shortened: (§1)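 Dounce homogenisation of K562 pellets in PBS pH 7.4 with 1 mM MgCl2 produced a crude extract, used at 1 mg/mL protein. Exposure to 10 μM compound lasted 30 min, and aliquots were then heated for 3 min across 48°C-58°C, pooled and brought to 0.5% NP-40 at 4°C. The supernatant after 21,000xg for 90 min was quantified by TMTpro 16plex LC-MS/MS with channel sums equalised. Duplicate values are given as log-two fold change in thermal stability relative to solvent controls.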

Chain of UniProt Q14103 (Q14103 whole entry, looked up): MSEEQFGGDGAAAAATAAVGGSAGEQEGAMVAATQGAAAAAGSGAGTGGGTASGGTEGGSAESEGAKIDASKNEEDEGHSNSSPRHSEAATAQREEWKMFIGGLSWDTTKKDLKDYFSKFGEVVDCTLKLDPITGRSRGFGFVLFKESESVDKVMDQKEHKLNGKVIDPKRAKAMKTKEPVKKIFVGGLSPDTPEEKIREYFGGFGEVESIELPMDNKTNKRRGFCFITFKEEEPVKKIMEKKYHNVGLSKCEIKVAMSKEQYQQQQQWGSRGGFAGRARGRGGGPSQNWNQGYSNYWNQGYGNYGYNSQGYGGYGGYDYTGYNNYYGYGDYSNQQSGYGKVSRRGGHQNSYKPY
Chain of UniProt P23677 (P23677 whole entry, looked up): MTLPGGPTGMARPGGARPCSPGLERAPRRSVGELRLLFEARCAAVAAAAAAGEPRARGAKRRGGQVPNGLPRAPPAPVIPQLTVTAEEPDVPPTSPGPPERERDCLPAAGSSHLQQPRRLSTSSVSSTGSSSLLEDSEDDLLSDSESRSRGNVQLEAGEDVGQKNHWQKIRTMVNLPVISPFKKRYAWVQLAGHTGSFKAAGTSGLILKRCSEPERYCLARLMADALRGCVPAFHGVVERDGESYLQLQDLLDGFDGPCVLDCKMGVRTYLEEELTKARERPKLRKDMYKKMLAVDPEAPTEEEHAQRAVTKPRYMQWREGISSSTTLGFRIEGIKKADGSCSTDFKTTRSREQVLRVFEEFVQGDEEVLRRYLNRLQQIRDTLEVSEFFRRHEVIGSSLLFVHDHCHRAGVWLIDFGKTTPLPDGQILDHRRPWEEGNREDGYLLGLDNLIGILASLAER
Chain of UniProt Q13478 (Q13478 whole entry, looked up): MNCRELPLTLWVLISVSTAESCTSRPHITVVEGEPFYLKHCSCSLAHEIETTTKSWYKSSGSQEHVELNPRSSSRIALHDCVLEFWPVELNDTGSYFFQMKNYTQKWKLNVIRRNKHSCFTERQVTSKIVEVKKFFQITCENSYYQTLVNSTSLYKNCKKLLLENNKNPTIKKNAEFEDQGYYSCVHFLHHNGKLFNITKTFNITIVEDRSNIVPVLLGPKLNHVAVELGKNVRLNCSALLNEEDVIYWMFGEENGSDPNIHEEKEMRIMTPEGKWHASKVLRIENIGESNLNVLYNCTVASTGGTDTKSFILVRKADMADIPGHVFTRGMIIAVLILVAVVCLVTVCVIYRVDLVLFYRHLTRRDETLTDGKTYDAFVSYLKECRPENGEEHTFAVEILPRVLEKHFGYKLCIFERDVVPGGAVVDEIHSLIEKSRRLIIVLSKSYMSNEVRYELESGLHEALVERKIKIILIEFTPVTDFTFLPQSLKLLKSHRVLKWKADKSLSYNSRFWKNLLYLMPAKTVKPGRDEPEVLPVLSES
Chain of UniProt Q9NWZ3 (Q9NWZ3 whole entry, looked up): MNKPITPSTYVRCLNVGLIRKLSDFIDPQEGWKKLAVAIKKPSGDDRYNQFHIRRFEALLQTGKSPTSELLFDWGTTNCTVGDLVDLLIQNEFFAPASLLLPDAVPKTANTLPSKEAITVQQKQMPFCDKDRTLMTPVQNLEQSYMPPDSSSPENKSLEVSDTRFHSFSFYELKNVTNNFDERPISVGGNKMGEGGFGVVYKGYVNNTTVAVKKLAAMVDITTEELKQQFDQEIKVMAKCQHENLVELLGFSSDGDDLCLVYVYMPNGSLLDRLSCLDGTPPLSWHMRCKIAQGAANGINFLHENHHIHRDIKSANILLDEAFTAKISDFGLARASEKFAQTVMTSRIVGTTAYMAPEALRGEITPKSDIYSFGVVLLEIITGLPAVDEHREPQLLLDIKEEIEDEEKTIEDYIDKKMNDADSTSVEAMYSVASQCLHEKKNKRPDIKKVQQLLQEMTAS
Chain of UniProt Q9BX10 (Q9BX10 whole entry, looked up): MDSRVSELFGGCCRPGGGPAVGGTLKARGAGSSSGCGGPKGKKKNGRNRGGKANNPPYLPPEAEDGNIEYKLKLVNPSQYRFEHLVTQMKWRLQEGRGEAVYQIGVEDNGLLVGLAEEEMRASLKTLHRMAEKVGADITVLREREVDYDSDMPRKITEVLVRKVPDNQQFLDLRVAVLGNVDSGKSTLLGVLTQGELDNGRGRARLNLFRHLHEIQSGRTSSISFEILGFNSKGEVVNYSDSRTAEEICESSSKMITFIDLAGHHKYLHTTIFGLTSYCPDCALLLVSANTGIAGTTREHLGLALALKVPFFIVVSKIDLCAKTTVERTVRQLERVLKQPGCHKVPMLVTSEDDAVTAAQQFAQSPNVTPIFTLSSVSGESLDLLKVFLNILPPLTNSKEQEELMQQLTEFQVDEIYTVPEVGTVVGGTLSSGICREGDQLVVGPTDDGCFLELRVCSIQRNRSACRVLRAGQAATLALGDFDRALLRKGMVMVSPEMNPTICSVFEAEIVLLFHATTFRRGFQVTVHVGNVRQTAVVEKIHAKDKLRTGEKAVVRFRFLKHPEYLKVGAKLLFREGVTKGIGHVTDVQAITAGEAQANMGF
Chain of UniProt Q68E01 (Q68E01 whole entry, looked up): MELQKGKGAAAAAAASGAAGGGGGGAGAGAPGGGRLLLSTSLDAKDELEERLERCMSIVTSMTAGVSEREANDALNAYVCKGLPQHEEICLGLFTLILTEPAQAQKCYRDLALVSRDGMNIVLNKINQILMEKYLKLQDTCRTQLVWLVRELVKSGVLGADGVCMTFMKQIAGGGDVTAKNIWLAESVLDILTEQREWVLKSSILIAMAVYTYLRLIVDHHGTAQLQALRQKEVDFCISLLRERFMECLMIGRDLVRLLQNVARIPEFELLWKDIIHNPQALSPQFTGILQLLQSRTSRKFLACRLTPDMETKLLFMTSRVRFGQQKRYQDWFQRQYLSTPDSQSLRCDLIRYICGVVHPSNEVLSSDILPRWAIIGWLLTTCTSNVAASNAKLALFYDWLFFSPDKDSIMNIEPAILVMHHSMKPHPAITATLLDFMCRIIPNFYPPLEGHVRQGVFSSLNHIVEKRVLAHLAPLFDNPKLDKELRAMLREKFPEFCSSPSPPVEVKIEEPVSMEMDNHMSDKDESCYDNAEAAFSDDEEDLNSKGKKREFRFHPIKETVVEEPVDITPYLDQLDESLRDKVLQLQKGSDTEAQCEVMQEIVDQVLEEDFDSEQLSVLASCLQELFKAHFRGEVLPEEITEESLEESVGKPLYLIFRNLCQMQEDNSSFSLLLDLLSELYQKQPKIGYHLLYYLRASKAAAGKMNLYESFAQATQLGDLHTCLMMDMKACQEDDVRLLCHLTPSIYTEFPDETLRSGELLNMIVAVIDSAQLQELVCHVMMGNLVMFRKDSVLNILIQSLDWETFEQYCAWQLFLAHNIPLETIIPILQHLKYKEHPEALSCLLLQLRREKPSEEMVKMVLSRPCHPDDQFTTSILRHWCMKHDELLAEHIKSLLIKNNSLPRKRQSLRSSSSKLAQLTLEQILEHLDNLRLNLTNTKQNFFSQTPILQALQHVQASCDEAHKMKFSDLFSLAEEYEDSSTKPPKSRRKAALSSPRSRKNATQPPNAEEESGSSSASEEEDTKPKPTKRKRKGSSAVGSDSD
Chain of UniProt P50747 (P50747 whole entry, looked up): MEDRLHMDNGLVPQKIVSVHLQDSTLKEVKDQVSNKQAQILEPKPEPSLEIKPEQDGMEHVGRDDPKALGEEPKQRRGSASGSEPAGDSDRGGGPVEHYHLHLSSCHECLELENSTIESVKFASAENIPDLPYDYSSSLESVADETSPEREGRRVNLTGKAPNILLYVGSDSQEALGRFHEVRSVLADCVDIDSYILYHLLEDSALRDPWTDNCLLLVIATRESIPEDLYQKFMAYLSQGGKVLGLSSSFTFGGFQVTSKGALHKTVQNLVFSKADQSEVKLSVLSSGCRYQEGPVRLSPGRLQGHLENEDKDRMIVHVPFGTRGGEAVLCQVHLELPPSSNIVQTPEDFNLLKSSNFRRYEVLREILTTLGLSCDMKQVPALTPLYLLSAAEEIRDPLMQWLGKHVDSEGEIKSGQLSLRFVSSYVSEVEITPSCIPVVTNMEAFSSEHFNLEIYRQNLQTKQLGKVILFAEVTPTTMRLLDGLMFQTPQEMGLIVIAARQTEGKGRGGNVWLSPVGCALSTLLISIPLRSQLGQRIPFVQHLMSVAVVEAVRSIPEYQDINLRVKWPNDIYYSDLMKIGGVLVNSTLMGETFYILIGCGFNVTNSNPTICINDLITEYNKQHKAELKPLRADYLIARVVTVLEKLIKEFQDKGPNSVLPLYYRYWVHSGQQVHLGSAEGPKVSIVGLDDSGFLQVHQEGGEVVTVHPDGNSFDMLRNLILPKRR
Chain of UniProt Q15046 (Q15046 whole entry, looked up): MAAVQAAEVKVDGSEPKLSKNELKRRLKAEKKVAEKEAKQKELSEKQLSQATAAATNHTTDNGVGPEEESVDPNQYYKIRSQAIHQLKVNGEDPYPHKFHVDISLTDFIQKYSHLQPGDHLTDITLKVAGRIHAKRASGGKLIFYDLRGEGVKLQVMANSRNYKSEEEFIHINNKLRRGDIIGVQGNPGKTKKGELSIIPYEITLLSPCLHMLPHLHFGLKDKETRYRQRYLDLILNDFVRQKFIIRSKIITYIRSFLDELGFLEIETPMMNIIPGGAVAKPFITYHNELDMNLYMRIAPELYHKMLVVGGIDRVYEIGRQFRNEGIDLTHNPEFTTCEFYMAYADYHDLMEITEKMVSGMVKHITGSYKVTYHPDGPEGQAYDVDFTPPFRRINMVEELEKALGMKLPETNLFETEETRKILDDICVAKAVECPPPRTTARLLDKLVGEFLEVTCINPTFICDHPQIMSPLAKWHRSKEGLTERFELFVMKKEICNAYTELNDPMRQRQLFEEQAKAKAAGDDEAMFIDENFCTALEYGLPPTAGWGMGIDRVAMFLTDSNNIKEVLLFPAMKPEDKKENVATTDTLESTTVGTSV
Chain of UniProt Q96AB3 (Q96AB3 whole entry, looked up): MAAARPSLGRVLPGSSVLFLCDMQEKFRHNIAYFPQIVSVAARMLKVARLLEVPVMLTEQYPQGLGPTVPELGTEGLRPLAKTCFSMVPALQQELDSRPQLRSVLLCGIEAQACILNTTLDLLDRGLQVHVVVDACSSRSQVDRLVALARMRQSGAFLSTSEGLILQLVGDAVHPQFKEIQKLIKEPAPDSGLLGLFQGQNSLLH

log2 fold change, inactive:
GTPBP2 (UniProt Q9BX10) -0.014, GMDS (UniProt O60547) -0.03, HSPA8 (UniProt E9PK54) -0.021, ILK (UniProt Q13418) 0, HNRNPUL2 (UniProt Q1KMD3) 0.009, KDM1A (UniProt O60341) 0.005, INF2 (UniProt Q27J81) 0.034, ITPKA (UniProt P23677) -0.001, INTS3 (UniProt Q68E01) -0.045, KBTBD4 isoform 2 (UniProt Q9NVX7) -0.086, HNRNPL (UniProt P14866) 0.013, HK1 isoform 2 (UniProt P19367) -0.005, HAUS8 (UniProt Q9BT25) 0.005, IMMT (UniProt Q16891) 0.037, HIST2H2AA3 (UniProt Q6FI13) 0.035, HAUS6 (UniProt Q7Z4H7) 0.022, ISY1 isoform 1 (UniProt Q9ULR0) -0.024, HLCS (UniProt P50747) -0.003, HSD17B12 (UniProt Q53GQ0) 0.033, HAUS7 isoform 2 (UniProt Q99871) 0.055, GTF2A1 (UniProt P52655) 0.095, IL18R1 (UniProt Q13478) -0.108, IRAK4 (UniProt Q9NWZ3) -0.012, GLUD2 (UniProt P49448) -0.003, HAUS4 (UniProt Q9H6D7) 0.016, HNRNPD isoform 2 (UniProt Q14103) 0.009, HECTD3 (UniProt Q5T447) -0.012, GTF2H1 (UniProt P32780) -0.04, KARS1 (UniProt Q15046) -0.029, HMGCS1 (UniProt Q01581) 0.012, HNRNPAB isoform 3 (UniProt Q99729) 0.024, ISOC2 (UniProt Q96AB3) 0.091, IGF2BP3 (UniProt O00425) 0.006, KBTBD2 (UniProt Q8IY47) 0.006, H2AFY (UniProt O75367) -0.003, KCT2 (UniProt Q8NC54) -0.025

Compound: Cn1cc(-c2ccc3c(c2)CCN3C(=O)Cc2cccc(C(F)(F)F)c2)c2c(N)ncnc21
Experiment: as above
Procedure, shortened: as §1

log2 fold change, inactive:
GTPBP2 (UniProt Q9BX10) 0.005, GMDS (UniProt O60547) -0.013, HSPA8 (UniProt E9PK54) -0.032, ILK (UniProt Q13418) 0.014, HNRNPUL2 (UniProt Q1KMD3) -0.005, KDM1A (UniProt O60341) 0.012, INF2 (UniProt Q27J81) -0.013, ITPKA (UniProt P23677) -0.002, INTS3 (UniProt Q68E01) 0.005, KBTBD4 isoform 2 (UniProt Q9NVX7) -0.022, HNRNPL (UniProt P14866) 0.068, HK1 isoform 2 (UniProt P19367) -0.008, HAUS8 (UniProt Q9BT25) 0.015, IMMT (UniProt Q16891) 0.01, HIST2H2AA3 (UniProt Q6FI13) -0.041, HAUS6 (UniProt Q7Z4H7) 0.038, ISY1 isoform 1 (UniProt Q9ULR0) -0.082, HLCS (UniProt P50747) 0.068, HSD17B12 (UniProt Q53GQ0) 0.007, HAUS7 isoform 2 (UniProt Q99871) -0.026, GTF2A1 (UniProt P52655) 0.046, IL18R1 (UniProt Q13478) 0.004, IRAK4 (UniProt Q9NWZ3) 0.023, GLUD2 (UniProt P49448) -0.017, HAUS4 (UniProt Q9H6D7) 0.052, HNRNPD isoform 2 (UniProt Q14103) -0.05, HECTD3 (UniProt Q5T447) 0.006, GTF2H1 (UniProt P32780) 0.043, KARS1 (UniProt Q15046) 0.02, HMGCS1 (UniProt Q01581) -0.005, HNRNPAB isoform 3 (UniProt Q99729) -0.028, ISOC2 (UniProt Q96AB3) 0, IGF2BP3 (UniProt O00425) 0.063, KBTBD2 (UniProt Q8IY47) 0.028, H2AFY (UniProt O75367) 0.005, KCT2 (UniProt Q8NC54) 0.043
